Measured values from PubChem BioAssay.
The source made the active and inactive calls. Unless noted, the rule behind the calls is not given here.

Columns and labels:
[1] = HepG2 liver cancer cell viability effects, profiling panel, resazurin fluorescence, 24 h, PK04 Diversity Set (AID 1172); conditions: higher = more signal
[2] = basal S. cerevisiae growth modulation, no modifier, primary screen, OD600, strain BY4716, 24 h, basal condition (AID 1173); conditions: OD600, 24 h, higher = more signal, called active from +8 up or from −8 down
[3] = MM1S myeloma cell viability, profiling panel, resazurin fluorescence, basal, 24 h, PK04 Diversity Set (AID 1174); conditions: higher = more signal, called active from +8 up or from −8 down;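 note: MM1S multiple myeloma cell line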
[4] = target: Dihydroorotate dehydrogenase (quinone), mitochondrial (Plasmodium falciparum (isolate 3D7)) (UniProt Q08210); experiment: PfDHODH enzyme inhibitors, primary screen, biochemical, C-terminal His tag, absorbance 600 nm (AID 1175); conditions: DCIP absorbance 600 nm, higher = more signal, called active from +8 up or from −8 down;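 note: recombinant parasite enzyme with a five histidine tag at its C terminus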
[5] = P. aeruginosa biofilm formation inhibitors, primary screen, strain PAO1, LB-PBS medium, absorbance 600 nm (AID 1176); conditions: P. aeruginosa PAO1 growth/biofilm, A600, 12 h; higher = more signal
[6] = S. cerevisiae RM11-1a growth modifiers, primary screen, strain RM11-1a, OD600, basal, 24 h (AID 1177); conditions: OD600, 24 h, higher = more signal, called active from +8 up or from −8 down;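 note: cultures grown under basal conditions with no added stressor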
[7] = E. coli acrAB mutant growth effects, primary screen, E. coli filamentation inducers, strain DRC39, OD650, 24 h (AID 1178); conditions: higher = more signal, called active from +8 up or from −8 down;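 note: growth measured as culture turbidity by optical density at 650 nm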
[8] = E. coli acrAB mutant growth effects, primary screen, E. coli filamentation inducers, strain DRC39, OD650, 48 h (AID 1179);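 note: screen aims at cell division blockers that make cells filament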; conditions: E. coli DRC39 delta-acrAB growth, higher = more signal, called active from +8 up or from −8 down
[9] = RPMI8226 myeloma cell viability, profiling panel, resazurin fluorescence, basal, 24 h, PK04 Diversity Set (AID 1180); conditions: higher = more signal;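 note: RPMI8826 multiple myeloma cell line at 5000 cells per well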
[10] = target: E3 ubiquitin-protein ligase XIAP (Homo sapiens) (UniProt P98170); experiment: XIAP binders, primary screen, biophysical, small-molecule microarray, fluorescence 635 nm (AID 1181); conditions: small-molecule microarray binding, higher = more signal;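 note: score merges 667 nm emission and signal to noise over triplicate slides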
[11] = tested on: XIP peptide (Xip251-270) binding; experiment: small-molecule binders of XIP peptide, primary screen, biochemical, small-molecule microarray, fluorescence 635/667 nm, 0.1 µg/mL protein (AID 1182); conditions: fluorescent protein binding, 635 nm, higher = more signal, called active from +8 up or from −8 down
XIP peptide (Xip251-270) = experiment: small-molecule binders of XIP peptide, primary screen, biochemical, small-molecule microarray, fluorescence 635/667 nm, 0.5 µg/mL protein (AID 1183); conditions: small-molecule microarray binding, fluorescence 635 nm; higher = more signal
[12] = Plasmodium falciparum growth inhibition, primary screen, strain 3D7, DAPI fluorescence, 100 nL (AID 1184);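 note: parasites grown inside human red blood cells in medium with human serum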; conditions: P. falciparum 3D7 growth, 3 d, higher = more signal
[13] = target: Homeobox protein Hox-A13 (Mus musculus) (UniProt Q62424); experiment: inhibitors of HoxA13-DNA binding, primary screen, biochemical, fluorescence polarization, labeled oligonucleotide (AID 1185); conditions: 15 min, higher = more signal, called active from +8 up or from −8 down
[14] = inhibitors of hydroxyurea-induced Chk1 phosphorylation, primary screen, imaging, HeLa, phospho-Chk1 antibody, percent positive cells (AID 1186); conditions: hydroxyurea-induced phospho-Chk1 immunofluorescence imaging, higher = more signal
[15] = inhibitors of hydroxyurea-induced Chk1 phosphorylation, primary screen, imaging, HeLa, phospho-Chk1 nuclear intensity (AID 1187); conditions: hydroxyurea-induced phospho-Chk1 immunofluorescence imaging, higher = more signal

Sequence of Dihydroorotate dehydrogenase (quinone), mitochondrial (Plasmodium falciparum (isolate 3D7)) (Q08210 whole entry, looked up): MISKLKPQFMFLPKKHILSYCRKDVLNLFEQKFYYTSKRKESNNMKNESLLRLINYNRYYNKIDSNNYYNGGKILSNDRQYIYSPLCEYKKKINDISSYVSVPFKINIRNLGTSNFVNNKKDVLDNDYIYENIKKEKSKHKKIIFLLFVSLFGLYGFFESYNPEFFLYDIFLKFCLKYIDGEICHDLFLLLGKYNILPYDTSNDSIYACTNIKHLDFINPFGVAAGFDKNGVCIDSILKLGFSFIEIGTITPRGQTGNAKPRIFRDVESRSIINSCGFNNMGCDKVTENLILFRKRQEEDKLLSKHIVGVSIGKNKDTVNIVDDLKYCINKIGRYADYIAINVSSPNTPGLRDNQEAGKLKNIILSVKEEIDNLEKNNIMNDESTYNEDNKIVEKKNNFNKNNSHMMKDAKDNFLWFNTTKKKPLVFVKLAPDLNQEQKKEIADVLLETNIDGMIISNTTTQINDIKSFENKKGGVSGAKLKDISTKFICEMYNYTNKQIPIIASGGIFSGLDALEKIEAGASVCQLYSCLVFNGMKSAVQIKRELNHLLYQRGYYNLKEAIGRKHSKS
Sequence of Homeobox protein Hox-A13 (Mus musculus) (Q62424 whole entry, looked up): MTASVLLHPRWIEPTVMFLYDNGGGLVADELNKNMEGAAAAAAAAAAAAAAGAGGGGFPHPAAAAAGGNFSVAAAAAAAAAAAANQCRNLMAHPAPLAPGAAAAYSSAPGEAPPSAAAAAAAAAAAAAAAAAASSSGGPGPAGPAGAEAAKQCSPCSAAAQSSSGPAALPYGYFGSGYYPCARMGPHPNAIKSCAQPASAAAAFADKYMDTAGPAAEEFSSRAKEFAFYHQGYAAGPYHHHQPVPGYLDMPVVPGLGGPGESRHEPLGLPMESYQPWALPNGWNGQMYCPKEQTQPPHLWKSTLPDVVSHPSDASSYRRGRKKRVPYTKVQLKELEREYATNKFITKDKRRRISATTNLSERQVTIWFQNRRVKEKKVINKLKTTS
Sequence of E3 ubiquitin-protein ligase XIAP (Homo sapiens) (P98170 whole entry, looked up): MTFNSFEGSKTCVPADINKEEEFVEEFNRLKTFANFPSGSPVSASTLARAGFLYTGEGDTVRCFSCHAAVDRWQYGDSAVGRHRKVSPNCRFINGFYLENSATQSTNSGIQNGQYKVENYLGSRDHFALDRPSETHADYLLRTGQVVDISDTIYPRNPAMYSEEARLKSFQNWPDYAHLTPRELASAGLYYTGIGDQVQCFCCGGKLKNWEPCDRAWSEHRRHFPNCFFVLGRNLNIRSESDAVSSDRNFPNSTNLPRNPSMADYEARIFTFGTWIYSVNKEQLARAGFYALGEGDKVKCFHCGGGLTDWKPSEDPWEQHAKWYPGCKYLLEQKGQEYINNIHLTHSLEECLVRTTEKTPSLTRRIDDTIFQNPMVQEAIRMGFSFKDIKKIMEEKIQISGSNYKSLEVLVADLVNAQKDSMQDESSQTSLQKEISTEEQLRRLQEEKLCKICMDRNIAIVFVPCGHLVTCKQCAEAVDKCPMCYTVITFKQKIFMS

SMILES	z-score [1]	z-score [2]	z-score [3]	composite z-score [4]	z-score [5]	z-score [6]	z-score [7]	z-score [8]	z-score [9]	composite z-score [10]	composite z-score [11]	composite z-score (XIP peptide (Xip251-270))	z-score [12]	z-score [13]	z-score [14]	z-score [15]
CC(C)C[C@H]1NC(=O)CNC(=O)[C@@]23C(=O)N[C@@H](Cc4ccccc4)C2[C@H](C)[C@@]2(C)O[C@H]2C3/C=C/C/C=C\CNC1=O (some centres undefined)	-0.657	-0.572 (inactive)	0.105 (inactive)	-0.341 (inactive)	1.11 (inactive)	0.0636 (inactive)	-0.288 (inactive)	-0.141 (inactive)	0.293	-0.122	0.282 (inactive)	0.685	0.933	-5.94 (inactive)	-0.386 (inactive)	-0.0588 (inactive)
CC[C@@H]1C=C(C(=O)O)[C@H](c2cccc(Cl)c2)N1S(=O)(=O)c1ccc(C)cc1	-0.722	-0.423 (inactive)	-0.869 (inactive)	-0.831 (inactive)	-0.184 (inactive)	-0.285 (inactive)	-0.647 (inactive)	-0.55 (inactive)	-1.89	1.12	0.415 (inactive)	0.141	1.85	-3.71 (inactive)	0.198 (inactive)	-0.141 (inactive)
COCCCNC(=O)[C@@]1(Cc2ccccc2I)c2ccccc2C(=O)N(C2CCCCC2)[C@H]1c1ccc(CO)cc1	1.12	-0.6 (inactive)	0.28 (inactive)	0.154 (inactive)	1.13 (inactive)	-0.244 (inactive)	0.319 (inactive)	0.26 (inactive)	0.448	-0.0343	0.26 (inactive)	0.744	-1.99	-5.35 (inactive)	-0.0463 (inactive)	0.155 (inactive)
C=C(CCCC)/C(=C/C[C@@H](OC(C)=O)c1ccc(OCCO)cc1)c1cc(C(=O)OC)ccc1OC	0.353	-0.107 (inactive)	-1.36 (inactive)	-2.64 (inactive)	0.862 (inactive)	-0.319 (inactive)	0.173 (inactive)	0.107 (inactive)	-0.808	-0.0274	0.952 (inactive)	0.633	-3.06	-4.07 (inactive)	0.526 (inactive)	0.765 (inactive)
C=CCNC(=O)[C@@H]1[C@H]2C(=O)O[C@H](c3ccccc3)[C@H](c3ccccc3)N2[C@H](c2ccc(OCCO)cc2)[C@@]12C(=O)N(C(=O)OCCOC)c1ccccc12	0.0303	1.98 (inactive)	-0.522 (inactive)	0.659 (inactive)	2.69 (inactive)	3.16 (inactive)	0.446 (inactive)	0.282 (inactive)	-0.289	0.0623	1.44 (inactive)	0.718	-0.643	-3.58 (inactive)	-0.0546 (inactive)	0.0358 (inactive)
C=C[C@H](C)[C@@H](OC(=O)Nc1ccc(SC)cc1)c1ccc(OCCO)cc1	-1.01	-0.773 (inactive)	-0.715 (inactive)	0.918 (inactive)	0.696 (inactive)	1.08 (inactive)	-1.55 (inactive)	-1.71 (inactive)	-0.894	-0.208	-0.0975 (inactive)	-0.0208	-0.526	-4.53 (inactive)	-0.328 (inactive)	-0.809 (inactive)
COCCOC(=O)N1C(=O)[C@@]2(c3ccccc31)[C@H](C(=O)Nc1nc3ccccc3s1)[C@H]1C(=O)O[C@H](c3ccccc3)[C@H](c3ccccc3)N1[C@@H]2c1ccccc1OCCO	-0.49	2.38 (inactive)	-0.304 (inactive)	1.38 (inactive)	2.9 (inactive)	2.25 (inactive)	0.0795 (inactive)	-0.315 (inactive)	-0.236	0.0245	0.238 (inactive)	0.801	-1.68	-0.587 (inactive)	0.152 (inactive)	0.367 (inactive)
O=C(NCCN1CCOCC1)[C@@H]1c2ccccc2C(=O)N(CC23CC4CC(CC(C4)C2)C3)[C@H]1c1ccc(CO)cc1	0.258	-1.18 (inactive)	0.631 (inactive)	0.533 (inactive)	-0.121 (inactive)	1.19 (inactive)	0.1 (inactive)	0.108 (inactive)	0.96	0.0593	0.238 (inactive)	0.771	-1.32	-5.14 (inactive)	0.333 (inactive)	0.707 (inactive)
COc1ccc([Si](C)(C)[C@H]2[C@H](CC(=O)N3CCC[C@H]3CO)O[C@@]3(C(=O)N(C)c4ccccc43)[C@@H]2C)cc1	-0.395	0.264 (inactive)	-0.212 (inactive)	-0.269 (inactive)	1.32 (inactive)	0.554 (inactive)	0.133 (inactive)	-0.0566 (inactive)	-0.418	0.0473	-0.216 (inactive)	0.924	1.07	-3.41 (inactive)	-0.529 (inactive)	-0.766 (inactive)
